CYP2C19 act: human CYP2C19 activators, primary screen, biochemical, luminescence; 96,000 tested, under 10 active; recombinant CYP2C19, luciferin-H EGE luminescence; hits give high values; 0 = fully inhibited enzyme, 1 = untreated enzyme; Cytochrome P450 2C19 (Homo sapiens), P33261; activation factor at 5 µM;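 active = activation factor of at least 2 at 5 µM in the primary screen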;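 note: 0 = wells with 2.5 mM tranylcypromine and 1 = vehicle-only wells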
Target sequence (P33261 whole entry, looked up): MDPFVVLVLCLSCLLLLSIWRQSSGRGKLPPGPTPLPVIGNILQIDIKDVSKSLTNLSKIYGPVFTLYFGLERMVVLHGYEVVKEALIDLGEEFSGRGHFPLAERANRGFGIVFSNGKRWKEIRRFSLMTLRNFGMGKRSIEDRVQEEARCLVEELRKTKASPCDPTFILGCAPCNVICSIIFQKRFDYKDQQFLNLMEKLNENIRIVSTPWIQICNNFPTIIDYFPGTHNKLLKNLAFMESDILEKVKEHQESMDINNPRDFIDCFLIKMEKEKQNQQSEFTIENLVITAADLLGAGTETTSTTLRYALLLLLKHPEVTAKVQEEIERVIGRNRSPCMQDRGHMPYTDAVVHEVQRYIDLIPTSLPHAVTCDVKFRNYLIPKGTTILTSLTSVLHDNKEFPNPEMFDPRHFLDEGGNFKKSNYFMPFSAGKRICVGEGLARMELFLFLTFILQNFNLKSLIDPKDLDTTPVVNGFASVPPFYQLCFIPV
CYP2C19 inh: blockers of cytochrome P450 2C19 activity – biochemical, luminescence, ADME assay, primary screen; P33261; CYP2C19 Supersomes, luciferin-H EGE luminescence, 30 min; inhibition, % at 5 µM; 96,000 tested, 21% active; AID 778, 2007;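 active = CYP2C19 inhibition above a set limit at 5 µM in the primary screen, cut at about 50% in these data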;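 note: plate controls were negative control wells for no effect and 2.5 mM tranylcypromine positive control for full effect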
CYP2C9 inhib: blockers of cytochrome P450 2C9 activity – biochemical, luminescence, ADME assay, primary screen. 96,000 tested, 20% active. CYP2C9 Supersomes, luciferin-H conversion. inhibition, % at 5 µM. AID 777, 2007;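 active = blocking of liver enzyme CYP2C9 beyond about 50% at 5 µM, limit read from the data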
CYP2C9 act: human CYP2C9 activators, primary screen, biochemical, luminescence; Cytochrome P450 2C9 (Homo sapiens), P11712; recombinant CYP2C9, luciferin-H conversion; hits give high values; factor 1 = untreated enzyme, 0 = blocked; activation factor at 5 µM; 96,000 tested, 1.4% active; AID 1024, 2008;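 active = activation factor of 2 or more for CYP2C9 at a 5 µM dose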;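 note: 0 = sulfaphenazole-blocked wells and 1 = vehicle-only wells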
PostGolgi ctrl: growth inhibition of yeast control strain, primary screen, counter-screen for post-Golgi transport modulator project | efflux-deficient yeast background strain, growth absorbance A615, 16 h | 98,000 tested, 5% active | inhibition, % at 10 µM | AID 738, 2007
PostGolgi yeast: phenotypic screen on post-Golgi transport, primary screen. post-Golgi transport phenotypic cell assay. inhibition, % at 10 µM. 98,000 tested, 0.9% active. AID 739, 2007;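 note: yeast cells grown in 1536-well plates; yeast grown about 18 h at 30C before absorbance read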
Starred values were filed as active, the others as inactive; . = no result shown. Rows were chosen to be rich in hits. Some 32% of all compounds tested hit in one or more screens of this group. Cut-off read from the data, not from the text of the source, unless noted: active = inhibition above about 30%; inactive = the rest.

SMILES	CYP2C19 act	CYP2C19 inh	CYP2C9 inhib	CYP2C9 act	PostGolgi ctrl	PostGolgi yeast
C=CCN(C(C)=O)C1CC(=O)N(c2ccc(OCCC)cc2)C1=O (stereo unspecified)	1	-4	3	1	6	-8
COc1ccc(C(=O)N=c2nc3ccccn3s2)cc1	0.4	65*	33	0.7	10	-5
COc1cc(-c2nn3c(C4CCCCC4)nnc3s2)cc(OC)c1OC	0.8	22	84*	0.2	19	12
O=C(c1ccco1)N1CCN(CCOCCOc2cccc3ccccc23)CC1	0.3	68*	57*	0.4	6	1
FC(F)Oc1ccc(NC(=S)NCc2ccccc2)cc1Cl	0.5	50*	-124	2.2*	-1	21
CCc1nnc(SCCSc2nnc(CC)n2N)n1N	0.9	8	8	0.9	3	0
CC(C)NS(=O)(=O)c1ccc(NC(=O)CCc2ccccc2)cc1	0.8	22	42	0.6	2	23
CC(C)Oc1ccc(NC(=O)Oc2ccccc2)cc1	0.8	23	17	0.8	0	1
COc1cccc(-c2cc(C(=O)Nc3ccc4c(c3)OCCO4)c3ccccc3n2)c1	1.2	-17	71*	0.3	9	-2
Cc1ccc(S(=O)(=O)N2CCN(Cc3nc4ccccc4n3C)CC2)cc1	0.9	8	18	0.8	9	-5
COc1ccc(N2CCN(C(=O)Cc3ncc(C(F)(F)F)cc3Cl)CC2)cc1	0.9	6	-26	1.3	1	26
O=C(COc1ccc2ccccc2c1Br)N1CCOCC1	.	.	.	.	7	0
O=C(CCNS(=O)(=O)c1cccs1)NCc1ccccc1	0.2	83*	23	0.8	12	21
COc1ccc(C(C)(C)C)cc1NC(=O)c1ccoc1C	0.4	62*	39	0.6	22	0
CNC(=O)C1CCCN1S(=O)(=O)c1ccc(OC)cc1 (stereo unspecified)	1	3	-25	1.3	6	2
COC(=O)c1onc(-c2ccccc2)c1C(=O)OC	0.3	72*	18	0.8	6	6
COc1ccc(-c2csc(Nc3cccnc3)n2)cc1OC	0.2	79*	22	0.8	21	1
Cc1noc(C)c1CSc1nc2ccccc2c(=O)n1-c1ccc(F)cc1F	0.6	39	94*	0.1	55*	3
COc1ccc(OC)c(NC(=O)Cn2cccc2)c1	0.7	28	30	0.7	-4	-6
CC(C)CC(C(=O)OCC(=O)Nc1ncc(Cl)cc1Cl)N1C(=O)c2ccccc2C1=O (stereo unspecified)	0.9	11	7	0.9	18	1
O=C(CCCc1c[nH]c2ccccc12)N1CCCCCC1	0	98*	-17	1.2	12	-3
Cc1ccc(NC(=O)CC2SC3=NCCCN3C2=O)c(C)c1 (stereo unspecified)	1	-1	-19	1.2	8	-3
CCC(C)(C)NC(=O)C(OC(=O)c1cc2sccc2n1C)c1ccc(OC)cc1 (stereo unspecified)	1	2	8	0.9	8	24
O=C(O)CCSCc1ccccc1F	1.2	-20	-5	1.1	-7	0
CC(=O)N1CN(S(=O)(=O)c2ccc(C)cc2)CC1C (stereo unspecified)	0.7	30	-4	1	0	24
SMILES	CYP2C19 act	CYP2C19 inh	CYP2C9 inhib	CYP2C9 act	PostGolgi ctrl	PostGolgi yeast
CCOc1ccc(-c2nc(C#N)c(N3CCCCCC3)o2)cc1	1.1	-6	76*	0.2	18	-3
O=C(CN(Cc1ccc2c(c1)OCO2)C(=O)CNS(=O)(=O)c1ccccc1)NCC1CCCO1 (stereo unspecified)	0.8	21	9	0.9	-3	-1
CCCN1CCN(C(=O)Cn2cccc2C(=O)c2ccccc2)CC1	.	.	.	.	17	10
COc1ccc(CNC(=O)CSc2nnc(C)s2)cc1	1	1	-15	1.2	.	.
Cc1cc(C(F)F)n2nc(C(=O)Nc3sc4c(c3C#N)CCC(C)C4)nc2n1 (stereo unspecified)	1.1	-7	-3	1	33*	30*
CCOc1ccc(CCNC(=O)CCCN2C(=O)c3ccccc3C2=O)cc1OCC	1	3	20	0.8	10	-3
Cc1cccc(-c2noc(CCC(=O)NCc3ccco3)n2)c1	0.8	15	34	0.7	-6	-2
CC(C)CNC(=O)c1ccccc1NC(=O)CN(c1ccc2c(c1)OCCO2)S(C)(=O)=O	0.7	35	93*	0.1	9	-13
C=CC1C(N2CCOCC2)C(C)(C)S1(=O)=O (stereo unspecified)	1	-2	-20	1.2	8	6
Cc1nnc(NC(=O)c2ccc3c(c2)C(=O)N(CCC(C)C)C3=O)s1	1	3	9	0.9	2	-12
CCOc1ccc(N(CC(=O)Nc2ccccc2C(=O)NCc2ccco2)S(C)(=O)=O)cc1	0.8	23	70*	0.3	-7	-4
COc1ccc(-c2nnc(NC(=O)c3ccc(S(=O)(=O)N4CCCc5ccccc54)cc3)o2)cc1	1	-1	54*	0.5	20	2
Cc1cc(C)c2cc(CN(CCO)C(=O)Nc3ccc(Cl)cc3)c(=O)[nH]c2c1	0.6	41	19	0.8	47*	5
COc1ccc(CN(Cc2nc3ccccc3c(=O)[nH]2)C(=O)NC2CCCCC2)cc1	0.5	47	40	0.6	25	23
COc1ccc(N2CCN(C(=O)CSc3nnc4c5cc(C)ccc5n(C)c4n3)CC2)cc1	0.2	81*	56*	0.4	9	-4
CCCC(C)c1nnc(NC(=O)C2CCCO2)s1 (stereo unspecified)	1	2	-11	1.1	-3	-6
CC(=O)C1=C(C)Nc2ncnn2C1c1ccc(Cl)cc1 (stereo unspecified)	0.4	64*	59*	0.4	0	-2
CCOc1ccc(OCCSc2nnnn2C2CCCCC2)cc1	0.4	57*	88*	0.1	-1	-6
COc1ccc(NC(=O)CN(Cc2ccccc2)S(C)(=O)=O)cc1	0.2	79*	45	0.5	-2	7
CCOC(=O)C1=C(C)NC(=O)NC1c1ccco1 (stereo unspecified)	1.1	-13	-2	1	2	-8
CCN1CCN(Cc2ccc(NC(=O)Nc3cccs3)cc2)CC1	1.3	-30	-22	1.2	5	-5
COc1ccc(N(CC(=O)Nc2cccc(C)c2)S(=O)(=O)c2c(C)n[nH]c2C)cc1	0	95*	79*	0.2	-6	5

Screens deposited in PubChem BioAssay by several laboratories.
